# Screening data (PubChem)
# GSIS activator: GLuc luminescence reporter in INS-1E cells, primary screen for activators of glucose-dependent secretion of insulin. INS-1E GLuc reporter insulin secretion, 2-3 h. activation, % at 16.6 µM. 0.61% of 370,000 active. AID 743287, 2014;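 active = lowest replicate activation of at least 40%, so every replicate reaches that level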;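 note: 0% = median of neutral control wells and 100% = median of IBMX positive control wells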
# MLL AF4-AF9 inh: inhibitors of AF4 peptide binding to AF9, primary screen, biochemical, AlphaScreen, biotin-AF4 peptide, FLAG-AF9, single point | inhibition, % at 10 µM | 0.47% of 350,000 active;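 active = every replicate reaching a set inhibition limit, whatever the replicate mean, cut at about 25% in these data; inconclusive = mean inhibition reaches that limit but some replicates miss it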;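 note: 0% = plate neutral control median and 100% = total signal loss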
# DENV2 CPE rescue: inhibitors of DENV2 cytopathic effect, primary screen, cell-based, plate reader, single concentration. CPE inhibition, % at 9.99 µM. 1.7% of 350,000 active. AID 651640, 2012. DENV2-infected cells, cytopathic effect rescue; in the data active = CPE inhibition above about 20%, passing the limit was not always enough; inconclusive = no clear call, values can overlap the other calls; tested in BHK-21 cells;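 note: 0% = median of neutral control wells and 100% = median of positive control wells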
# RAD54 inh: inhibitors of human RAD54 branch migration, primary screen, biochemical, fluorescence, single point. DNA repair and recombination protein RAD54-like (Homo sapiens), Q92698. RAD54 Holliday junction branch migration, FAM/BHQ fluorescence. inhibition, % at 10.4 µM. 0.14% of 360,000 active;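 active = mean normalized replicate activity at least 40 and at least half of replicates scoring 40 or more; inconclusive = only one of the two criteria met; inactive = mean below 40 and under half of replicates reaching 40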;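 note: 0% = median of neutral control wells and 100% = median of positive control wells; inhibitors cause a drop in the FAM fluorescence signal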
# RAD52 inh: RAD52 DNA annealing inhibitors, primary screen, biochemical, FRET, single point, set 2; DNA repair protein RAD52 homolog (Homo sapiens), P43351; recombinant RAD52 DNA annealing, FRET fluorescence; inhibition, % at 18.7 µM; 0.46% of 360,000 active;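 active = every replicate showing at least 50% inhibition; inconclusive = mean inhibition at least 50% but not in every replicate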
# Target sequence (P43351 whole entry, looked up): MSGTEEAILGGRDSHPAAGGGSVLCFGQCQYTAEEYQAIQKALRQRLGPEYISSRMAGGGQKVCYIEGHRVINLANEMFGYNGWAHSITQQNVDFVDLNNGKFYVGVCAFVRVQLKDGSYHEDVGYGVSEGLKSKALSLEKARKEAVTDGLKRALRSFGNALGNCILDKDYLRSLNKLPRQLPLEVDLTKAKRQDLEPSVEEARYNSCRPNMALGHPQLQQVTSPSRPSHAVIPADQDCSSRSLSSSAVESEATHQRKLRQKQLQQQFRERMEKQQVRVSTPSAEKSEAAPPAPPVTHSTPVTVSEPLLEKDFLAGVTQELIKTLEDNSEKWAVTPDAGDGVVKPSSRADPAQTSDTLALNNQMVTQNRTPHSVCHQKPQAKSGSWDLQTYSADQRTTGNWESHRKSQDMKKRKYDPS
# dFosB act: activators of delta FosB homodimer, primary screen, biochemical, fluorescence polarization, TAMRA-CDK5 oligo, single point | AID 493131, 2011 | 0.99% of 340,000 active | purified delta FosB; percent of positive-control signal above neutral wells | activation, % at 25 µM | Protein FosB (Mus musculus), P13346;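 active = mean activation above about 17%, with every replicate also reaching it, limit read from the data, passing the limit was not always enough; inconclusive = only one of the two conditions met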
# Starred values were filed as active, the others as inactive; ? = inconclusive; nt = not tested or not shown. The list is not random: actives were taken first. Their share in the collection is about 3.1%.
SMILES,GSIS activator,MLL AF4-AF9 inh,DENV2 CPE rescue,RAD54 inh,RAD52 inh,dFosB act
CN(C)CCCN(C(=O)c1ccc(S(=O)(=O)N2CCc3ccccc3C2)cc1)c1nc2c(F)cc(F)cc2s1,nt,nt,nt,11,nt,37*
Cc1ccc([C@H]2C[C@H](n3cc(COC(=O)c4ccccc4)nn3)[C@@H](O)CN2C(=O)C2CCCCC2)cc1,-17,-2,52*,2,-9,nt
Cc1noc(C)c1S(=O)(=O)Nc1ccc2c(c1)C(=O)N([C@@H](C)CO)C[C@@H](C)[C@H](CN(C)S(=O)(=O)c1ccc(F)cc1)OCCCC[C@H](C)O2,-8,-1,-14,-5,94*,nt
Cc1ccc(CNC(=O)c2ccc3nc4[nH]c5ccccc5c4nc3c2)cc1,61*,nt,nt,nt,nt,nt
CCOC(=O)C1=C(C)NC(=O)C(C#N)C1c1ccncc1 (stereo not drawn),-4,3,36*,-10,-5,-3
Cc1ccc(S(=O)(=O)N2CCN(C(=O)COC(=O)c3ccc(O)cc3)CC2)c(C)c1,49*,-1,-8,nt,-7,-17
CC(=O)OCCCN(C)CC/C=C1/c2ccccc2CSc2ccccc21,-49,6,43*,nt,18,-2
O=C(Nc1cccnc1)c1cnn2c(C(F)F)cc(C3CC3)nc12,60*,nt,nt,-1,nt,-26
COc1nc(Nc2ccc([N+](=O)[O-])cc2)nc(NC2CCCCC2)n1,-23,11,0,1,-9,29*
COc1ccc2nc(C)cc(N/N=C/c3ccccc3)c2c1,nt,nt,nt,30,nt,-55
COCC(=O)N1CC[C@@H]2[C@H](CO)Nc3ccc(-c4cccc(C#N)c4)cc3[C@@H]21,11,-3,44*,3,-21,nt
CCOC(=O)c1cnc2c([N+](=O)[O-])cnn2c1C,9,-14,4,2,-7,-4
COc1ccc(Nc2nc(-c3sc(N)nc3C)cs2)cc1,nt,nt,nt,-25,nt,-3
C[C@H]1CCCCO[C@H](CN(C)C(=O)Nc2ccc3c(c2)OCO3)[C@@H](C)CN([C@@H](C)CO)C(=O)c2cc(NC(=O)CCCN(C)C)ccc2O1,1,9,-12,11,-10,nt
C[C@@H]1CN([C@@H](C)CO)C(=O)c2cc(Br)cnc2O[C@@H]1CN(C)Cc1ccncc1,24,-5,-4,-9,-10,nt
CCCCc1[nH]c(=O)c(C#N)c2c1CCCC2,99*,nt,nt,nt,nt,0
C/C=C/c1ccc([C@H]2[C@H](CO)N(C(=O)CC)[C@H]2CN(C)S(C)(=O)=O)cc1,1,nt,15,3,nt,nt
COC(=O)c1ccc(Nc2cc(C)nc3ccc(C)cc23)cc1,nt,3,1,nt,-2,-8
Cc1ccccc1Cn1c2ccccc2c2cnn(CC(=O)NCCCN3CCOCC3)c(=O)c21,8,1,5,6,-6,-17
C[C@@H]1CCCCO[C@@H](CN(C)S(=O)(=O)c2ccc(F)cc2)[C@@H](C)CN([C@@H](C)CO)C(=O)c2cc(NC(=O)Nc3cccc4ccccc34)ccc2O1,16,0,-10,-1,-12,nt
O=C(C1CCOCC1)N1CC(=O)N2[C@@H](CO)[C@H](c3ccc(C#CC4CCCC4)cc3)[C@@H]2C1,3,4,52*,nt,-14,nt
